The text below walks through data of ChEMBL document CHEMBL3988442, “University of Dundee, Small-Polar-MMV Screening Library” (2021).

Parameters in all cases: scale not given: direction of the effect not stated beside the values
Test [1] concerns the target Protein translocase subunit SecA (Escherichia coli (strain K12)) (UniProt P10408). Nature of the test: Assay to Identify E. coli SecA ATPase Inhibitors. In kind it is functional. The settings on record: 30 µM.
Test [2] has as its target T1, Ubiquitin-activating enzyme e1, putative (Leishmania donovani (strain BPK282A1)) (UniProt E9BSI1).
T1 sequence (whole entry): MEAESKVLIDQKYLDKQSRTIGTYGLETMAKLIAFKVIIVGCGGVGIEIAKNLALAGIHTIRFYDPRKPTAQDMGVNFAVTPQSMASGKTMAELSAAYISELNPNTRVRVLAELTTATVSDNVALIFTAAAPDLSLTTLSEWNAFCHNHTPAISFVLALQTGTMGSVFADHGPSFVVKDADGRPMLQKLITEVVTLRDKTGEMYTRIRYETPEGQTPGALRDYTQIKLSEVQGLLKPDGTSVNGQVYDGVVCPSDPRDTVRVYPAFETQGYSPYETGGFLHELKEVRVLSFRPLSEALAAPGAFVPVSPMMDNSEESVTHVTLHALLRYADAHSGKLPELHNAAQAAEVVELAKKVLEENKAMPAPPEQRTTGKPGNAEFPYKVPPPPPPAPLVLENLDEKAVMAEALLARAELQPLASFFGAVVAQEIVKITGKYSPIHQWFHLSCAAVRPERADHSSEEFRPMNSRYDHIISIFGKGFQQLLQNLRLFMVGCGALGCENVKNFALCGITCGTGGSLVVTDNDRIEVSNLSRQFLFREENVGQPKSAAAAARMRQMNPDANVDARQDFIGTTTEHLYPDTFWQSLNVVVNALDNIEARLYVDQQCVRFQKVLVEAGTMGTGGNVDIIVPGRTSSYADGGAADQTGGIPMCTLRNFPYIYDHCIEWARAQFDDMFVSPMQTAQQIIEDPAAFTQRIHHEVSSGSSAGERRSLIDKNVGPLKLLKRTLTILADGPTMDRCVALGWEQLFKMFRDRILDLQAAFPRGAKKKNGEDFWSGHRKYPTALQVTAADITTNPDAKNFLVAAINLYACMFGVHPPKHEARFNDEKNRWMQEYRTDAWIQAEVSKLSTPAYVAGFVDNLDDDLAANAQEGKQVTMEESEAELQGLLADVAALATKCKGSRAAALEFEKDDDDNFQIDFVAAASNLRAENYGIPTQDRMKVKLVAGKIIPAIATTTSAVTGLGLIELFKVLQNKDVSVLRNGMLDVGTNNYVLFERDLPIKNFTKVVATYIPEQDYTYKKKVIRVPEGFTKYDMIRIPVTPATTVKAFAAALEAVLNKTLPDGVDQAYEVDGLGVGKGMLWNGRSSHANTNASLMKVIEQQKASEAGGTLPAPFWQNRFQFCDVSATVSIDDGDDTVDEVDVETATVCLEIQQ
The test is described as follows: Leishmania donovani Ubiquitin Activating Enzyme (LdE1). The test is classed as functional. Particulars: 30 µM.

The target in test [3] is AMP-activated protein kinase, AMPK (Homo sapiens) (UniProt P54646+O43741+P54619+Q9UGJ0+Q9Y478+Q13131+Q9UGI9). Nature of the test: AMP-dependent Kinase enzyme assay. An in vitro enzyme assay that detects ADP turnover that is directly proportional to AMPK activity. This uses naive AMPK that is activated during the assay with MK-8722. In kind it is functional. The settings on record: 30 µM.

The target in test [4] is Sialic acid-binding Ig-like lectin 9 (Homo sapiens) (UniProt Q9Y336). Nature of the test: Hs-Siglec9 ALPHAscreen SOP 20170721. The settings on record: 10 µM. (In general: Bead proximity is the source of the signal in Alpha formats.)
The subject of another test is Trypanosoma cruzi. Nature of the test: Trypanosoma cruzi phosphomannomutase and mannose-1-phosphate guanylyltransferase assay. Particulars: 10 µM. The test is classed as functional.
Test [5] has as its target T2, Arginase-2, mitochondrial (Homo sapiens) (UniProt P78540).
T2 sequence (whole entry): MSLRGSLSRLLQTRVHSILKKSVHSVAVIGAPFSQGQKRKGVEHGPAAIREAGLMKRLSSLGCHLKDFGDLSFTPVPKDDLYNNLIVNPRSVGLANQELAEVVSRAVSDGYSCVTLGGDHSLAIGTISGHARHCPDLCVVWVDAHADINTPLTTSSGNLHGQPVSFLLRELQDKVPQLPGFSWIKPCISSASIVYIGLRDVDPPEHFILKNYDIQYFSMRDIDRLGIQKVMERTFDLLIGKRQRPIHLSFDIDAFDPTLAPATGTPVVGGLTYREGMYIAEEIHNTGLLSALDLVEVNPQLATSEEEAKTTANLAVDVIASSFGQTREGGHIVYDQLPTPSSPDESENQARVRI
The test is described as follows: in vitro enzyme assay to detect the production of urea directly proportional to the activity of Arginase II. Further: in the data most compounds retested in dose-response had high values. The test is classed as functional. The settings on record: 33.3 µM.

Test [6] deals with T3, Proteasome subunit beta (Trypanosoma cruzi) (UniProt O96673).
T3 sequence (whole entry): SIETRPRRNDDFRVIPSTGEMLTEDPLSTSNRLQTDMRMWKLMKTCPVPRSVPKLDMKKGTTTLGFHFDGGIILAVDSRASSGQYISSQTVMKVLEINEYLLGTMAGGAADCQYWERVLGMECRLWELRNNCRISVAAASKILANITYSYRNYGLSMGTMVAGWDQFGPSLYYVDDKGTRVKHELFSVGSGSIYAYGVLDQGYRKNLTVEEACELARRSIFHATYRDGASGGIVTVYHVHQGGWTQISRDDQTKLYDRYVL
The test is described as follows: Trypanosoma cruzi proteasome chymotrypsin-like activity (TcProtChymo) assay. Further: in the data most compounds retested in dose-response had high values. The test is classed as functional. Particulars: 9.37 µM.

The species named for another test is Homo sapiens. The test is described as follows: To identify inhibition of the IFN signalling (Jak-Stat) pathway via expression of an eGFP reporter gene under the control of an IFN-stimulated response element (ISRE) containing MxA promoter. In kind it is functional. The settings on record: 30 µM. For orientation: In a reporter assay the amount or activity of a reporter protein is the signal.

The target of test [7] is T4, Tyrosyl-tRNA synthetase, putative (Trypanosoma cruzi (strain CL Brener)) (UniProt Q4DSP6).
T4 sequence (whole entry): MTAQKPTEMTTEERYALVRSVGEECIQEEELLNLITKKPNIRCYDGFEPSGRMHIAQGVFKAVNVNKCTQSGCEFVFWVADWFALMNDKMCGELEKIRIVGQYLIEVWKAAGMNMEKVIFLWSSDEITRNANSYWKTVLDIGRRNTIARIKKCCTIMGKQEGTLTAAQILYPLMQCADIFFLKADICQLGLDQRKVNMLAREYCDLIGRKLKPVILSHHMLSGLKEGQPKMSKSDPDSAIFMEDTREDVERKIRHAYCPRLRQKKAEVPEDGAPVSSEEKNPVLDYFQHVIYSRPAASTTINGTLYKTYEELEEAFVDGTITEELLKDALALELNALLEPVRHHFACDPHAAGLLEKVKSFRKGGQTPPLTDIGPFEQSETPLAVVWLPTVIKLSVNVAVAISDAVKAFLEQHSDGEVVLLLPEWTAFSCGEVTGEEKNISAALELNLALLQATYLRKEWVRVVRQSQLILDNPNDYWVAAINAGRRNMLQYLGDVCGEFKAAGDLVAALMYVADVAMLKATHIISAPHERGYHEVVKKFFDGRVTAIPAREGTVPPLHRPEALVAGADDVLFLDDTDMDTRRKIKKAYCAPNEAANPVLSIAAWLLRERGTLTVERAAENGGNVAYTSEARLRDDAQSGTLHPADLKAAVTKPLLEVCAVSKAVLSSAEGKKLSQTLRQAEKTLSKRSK
The test is described as follows: Trypanosoma cruzi tyrosyl tRNA synthetase (TcYRS) _High Tyrosine SOP. Further: in the data most compounds retested in dose-response had high values. The test is classed as functional. The settings on record: 30 µM.

Test [8] deals with T4, Tyrosyl-tRNA synthetase, putative (Trypanosoma cruzi (strain CL Brener)). The test is described as follows: Trypanosoma cruzi tyrosyl tRNA synthetase (TcYRS) SOP. The settings on record: 30 µM. The test is classed as functional.
Test [9] concerns the target Chromo domain-containing protein 1 (Saccharomyces cerevisiae (strain ATCC 204508 / S288c) (Baker's yeast)) (UniProt P32657). The test is described as follows: ScCHD-1 Enzyme Inhibition Assay. Further: in the data most compounds retested in dose-response had high values. The test is classed as functional. The settings on record: 30 µM.

For some of these results: Potency and affinity values are given separately.

Sequence of Chromo domain-containing protein 1 (Saccharomyces cerevisiae (strain ATCC 204508 / S288c) (Baker's yeast)) (P32657 whole entry, the tested form may be a part): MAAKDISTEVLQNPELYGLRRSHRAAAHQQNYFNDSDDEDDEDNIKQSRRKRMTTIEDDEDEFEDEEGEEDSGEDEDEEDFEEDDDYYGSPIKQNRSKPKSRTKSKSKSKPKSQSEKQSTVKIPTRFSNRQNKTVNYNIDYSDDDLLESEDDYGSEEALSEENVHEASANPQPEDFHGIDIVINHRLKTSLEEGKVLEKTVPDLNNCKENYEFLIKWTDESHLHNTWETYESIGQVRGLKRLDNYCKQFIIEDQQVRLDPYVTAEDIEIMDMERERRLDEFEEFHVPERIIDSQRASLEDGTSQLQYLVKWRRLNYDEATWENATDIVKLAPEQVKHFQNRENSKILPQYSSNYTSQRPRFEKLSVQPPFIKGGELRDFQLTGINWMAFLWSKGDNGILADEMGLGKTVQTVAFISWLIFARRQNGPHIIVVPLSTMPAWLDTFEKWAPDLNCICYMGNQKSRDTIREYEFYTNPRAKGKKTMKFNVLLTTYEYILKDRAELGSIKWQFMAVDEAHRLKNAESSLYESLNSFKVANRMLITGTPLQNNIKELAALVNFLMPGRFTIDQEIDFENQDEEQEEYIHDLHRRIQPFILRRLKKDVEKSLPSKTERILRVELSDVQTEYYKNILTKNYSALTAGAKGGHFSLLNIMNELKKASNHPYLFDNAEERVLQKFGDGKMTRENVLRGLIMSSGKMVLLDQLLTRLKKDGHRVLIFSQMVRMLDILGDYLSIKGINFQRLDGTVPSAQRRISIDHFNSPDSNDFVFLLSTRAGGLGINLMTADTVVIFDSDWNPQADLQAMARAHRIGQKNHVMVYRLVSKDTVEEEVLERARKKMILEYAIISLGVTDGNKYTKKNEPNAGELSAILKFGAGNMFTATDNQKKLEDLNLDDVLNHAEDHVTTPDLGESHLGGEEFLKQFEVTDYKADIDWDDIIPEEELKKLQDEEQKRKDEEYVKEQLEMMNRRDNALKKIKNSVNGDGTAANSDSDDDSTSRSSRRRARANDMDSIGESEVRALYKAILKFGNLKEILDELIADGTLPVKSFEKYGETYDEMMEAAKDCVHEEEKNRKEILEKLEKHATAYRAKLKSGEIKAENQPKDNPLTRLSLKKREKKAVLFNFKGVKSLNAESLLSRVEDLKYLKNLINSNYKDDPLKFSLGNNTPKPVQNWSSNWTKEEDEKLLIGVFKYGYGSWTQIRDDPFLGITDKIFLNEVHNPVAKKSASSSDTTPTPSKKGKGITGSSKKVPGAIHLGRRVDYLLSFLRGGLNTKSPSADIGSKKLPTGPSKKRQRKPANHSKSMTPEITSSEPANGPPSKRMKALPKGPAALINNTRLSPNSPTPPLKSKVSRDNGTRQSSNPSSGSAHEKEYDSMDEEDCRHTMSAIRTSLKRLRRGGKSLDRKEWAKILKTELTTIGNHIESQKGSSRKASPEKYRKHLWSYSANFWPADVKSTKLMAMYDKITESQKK
Sequence of Protein translocase subunit SecA (Escherichia coli (strain K12)) (P10408 whole entry): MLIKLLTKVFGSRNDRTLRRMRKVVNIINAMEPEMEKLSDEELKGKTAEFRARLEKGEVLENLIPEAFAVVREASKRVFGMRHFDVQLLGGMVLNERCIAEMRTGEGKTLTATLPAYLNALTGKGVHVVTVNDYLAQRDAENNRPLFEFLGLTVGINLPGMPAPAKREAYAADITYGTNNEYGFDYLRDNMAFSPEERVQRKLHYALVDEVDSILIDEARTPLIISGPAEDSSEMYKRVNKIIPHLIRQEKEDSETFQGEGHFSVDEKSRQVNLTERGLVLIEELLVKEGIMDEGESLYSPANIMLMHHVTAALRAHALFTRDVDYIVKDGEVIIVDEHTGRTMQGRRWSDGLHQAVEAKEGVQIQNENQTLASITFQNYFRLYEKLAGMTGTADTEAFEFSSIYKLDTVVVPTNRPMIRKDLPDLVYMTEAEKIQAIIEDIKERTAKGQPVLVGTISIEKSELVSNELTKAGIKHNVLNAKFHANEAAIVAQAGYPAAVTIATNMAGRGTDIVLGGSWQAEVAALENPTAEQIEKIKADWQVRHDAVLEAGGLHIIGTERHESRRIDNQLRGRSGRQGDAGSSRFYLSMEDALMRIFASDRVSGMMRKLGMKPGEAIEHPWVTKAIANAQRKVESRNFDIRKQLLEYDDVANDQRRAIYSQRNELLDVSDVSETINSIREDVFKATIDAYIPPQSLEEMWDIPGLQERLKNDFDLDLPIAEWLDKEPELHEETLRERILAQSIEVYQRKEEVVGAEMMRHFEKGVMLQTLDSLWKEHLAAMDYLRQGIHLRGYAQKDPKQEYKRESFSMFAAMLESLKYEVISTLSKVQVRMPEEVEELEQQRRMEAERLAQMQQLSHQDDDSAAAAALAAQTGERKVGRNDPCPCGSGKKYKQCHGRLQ
Sequence of Sialic acid-binding Ig-like lectin 9 (Homo sapiens) (Q9Y336 whole entry): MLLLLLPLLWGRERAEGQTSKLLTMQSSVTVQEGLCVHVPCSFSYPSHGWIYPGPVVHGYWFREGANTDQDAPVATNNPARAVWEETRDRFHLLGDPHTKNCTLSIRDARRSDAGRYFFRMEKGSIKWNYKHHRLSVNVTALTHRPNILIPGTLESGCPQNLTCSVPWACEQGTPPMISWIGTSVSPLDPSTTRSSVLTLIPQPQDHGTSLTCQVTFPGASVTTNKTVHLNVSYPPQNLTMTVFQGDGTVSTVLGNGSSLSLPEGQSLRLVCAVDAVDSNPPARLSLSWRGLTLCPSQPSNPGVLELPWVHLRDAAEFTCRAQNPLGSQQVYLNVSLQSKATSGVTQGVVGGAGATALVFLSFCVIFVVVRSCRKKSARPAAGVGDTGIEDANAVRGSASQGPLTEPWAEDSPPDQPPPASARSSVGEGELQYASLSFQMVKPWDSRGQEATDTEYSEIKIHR

As to `CCC1CN(C(=O)c2ccc(=O)[nH]c2)CCC(=O)N1Cc1ccccc1` (stereo unspecified), the Percent Effect in [1] was -1.75%; in test [2] it was 4.17%; in test [3], -3.51%; in [4] it was -12.5%; in the test on Trypanosoma cruzi it was -3.21%; in test [5], 3.09%. Also, the Percent Effect was 14% in test [6]; 14.1% in the test filed under Homo sapiens; 0% in test [7]; 2.56% in test [8]; -2.44% in test [9].

Take `c1cnc(NCc2ncn3c2CN(Cc2cccnc2)CCC3)nc1`: the Percent Effect in test [1] was -0.478%; in test [2] it was 2.7%; in test [3] it was 0.693%; in test [4], -4.85%; in the test on Trypanosoma cruzi, -2.15%; in test [5], 1.25%. Also, the Percent Effect in test [6] was 8.03%; in the test filed under Homo sapiens, 2.98%; in [7], 8.91%; in [8] it was 8.54%; in test [9] it was -0.718%.

As for `O=C(CN(Cc1cccnc1)CC1CCCO1)Nc1ccc(F)cc1` (stereo unspecified), the Percent Effect in test [1] is -3.61%; in [2], 2.74%; in test [3], 1.19%; in [4] it was 0.415%; in the test on Trypanosoma cruzi, -2.35%; in test [5], -1.82%. Further, the Percent Effect in test [6] amounted to 10.3%; in the test filed under Homo sapiens, 5.96%; in test [7], 0%; in [8], 0%; in [9] it was 0.815%.

As to `CC(=O)N1CCC2(CC1)COCCN2CCN(C)C`, the Percent Effect in test [1] was -1.15%; in test [2] it was 5.33%; in test [3] it was 0.268%; in test [4] it was 4.02%; with Trypanosoma cruzi, -4.25%; in test [5], -26.3%. The Percent Effect in test [6] was 3.59%; in the test filed under Homo sapiens it was -11.5%; in test [7] it was 2.08%; in [8] it was -25%; in test [9], -5.07%.

Regarding `O=C(O)c1ccc(F)c(S(=O)(=O)Nc2c(F)cccc2-n2cccn2)c1`, the Percent Effect in test [1] was -6.05%; in test [2] it was 2.67%; in [3] it was -4.66%; in [4], 12.6%; in the test with Trypanosoma cruzi it was 2.04%; in [5], 3.12%. In addition, the Percent Effect in test [6] was 8.02%; in the test filed under Homo sapiens it was 2.56%; in [7], 4.92%; in test [8] it was 8.64%; in test [9], -3.46%.

Regarding `CCc1ccc(OCC(O)CN2CCC(O)CC2)cc1` (stereo unspecified), the Percent Effect in test [1] is -6.44%; in [2], -2.6%; in [3] it was 5.75%; in test [4], -12.1%; in the test with Trypanosoma cruzi it was -4.21%; in test [5] it was -1.05%. For the same compound, the Percent Effect was 5.42% in [6]; 11.1% in the test listed under Homo sapiens; -2.86% in test [7]; 0% in test [8]; -19% in test [9].

As for `CCc1cnc2c(c1NCc1cccc(OC)c1)c(=O)n(C)c(=O)n2C`, the Percent Effect in test [1] was -0.146%; in [2], 23.4%; in test [3] it was -3.97%; in [4], -14.3%; in the test on Trypanosoma cruzi, 0.0986%; in test [5], -4.52%. The Percent Effect was 5.74% in test [6]; 19.2% in the test listed under Homo sapiens; 3.17% in test [7]; 14.1% in test [8]; -8.85% in test [9].

Take `Fc1ccc(CN2CCCC2Cn2cccn2)c2ncccc12` (stereo unspecified): the Percent Effect was -3.18% in test [1]; -16.2% in test [2]; -9.76% in test [3]; 11.6% in test [4]; -2.51% in the test with Trypanosoma cruzi; -0.185% in test [5]. Also, the Percent Effect is 3.41% in test [6]; -3.85% in the test filed under Homo sapiens; 11.9% in test [7]; 11% in test [8]; 7.89% in test [9].

As to `CCc1cnc2c(c1NCc1ccncc1)c(=O)n(C)c(=O)n2C`, the Percent Effect is 0.985% in [1]; 8.22% in test [2]; -0.992% in test [3]; -0.488% in test [4]; -4.5% with Trypanosoma cruzi; 5% in [5]. Besides, the Percent Effect was 13.1% in test [6]; 14.7% in the test listed under Homo sapiens; 6.45% in [7]; 10% in test [8]; -4.37% in [9].

With `COc1ccc(CC(=O)N2CCCN(c3ccc(C#N)cc3)CC2)cc1`, the Percent Effect in [1] is -3.96%; in test [2] it was -5.26%; in [3], 8.87%; in [4] it was -0.428%; with Trypanosoma cruzi, -5.75%; in test [5], -8.28%. Besides, the Percent Effect was 11.8% in test [6]; -1.35% in the test filed under Homo sapiens; -3.19% in test [7]; 2.6% in test [8]; -7.99% in test [9].

In the case of `CC(=O)Nc1nc(C(=O)Nc2ccc(F)cc2)cs1`, the Percent Effect in test [1] was -2.09%; in test [2] it was 15.6%; in test [3], 28%; in [4], -6.42%; with Trypanosoma cruzi, -1.86%; in [5] it was -15.4%. In addition, the Percent Effect in test [6] was 16.7%; in the test filed under Homo sapiens it was 8.03%; in test [7], 7.62%; in [8], 18.8%; in test [9], 3.31%.
